m5-HT2A agonist – activates the mouse 5-HT2A serotonin receptor. P35363. CHO-K1 mHTR2A beta-arrestin complementation, luminescence; percent of 30 µM serotonin response. activation, % at 7.6 µM. 360,000 tested, 0.66% active. AID 624169;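 active = activation above a run cutoff, the mean activation of all tested compounds plus 3 SD, cut at about 14% in these data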
HDAC3 inh – inhibitors of human histone deacetylase 3 | inhibition, % at 8.3 µM | 320,000 tested, 0.15% active | O15379 | recombinant HDAC3, fluorogenic peptide/trypsin coupled, fluorescence | AID 2718; in the data active = inhibition above about 26%, passing the limit was not always enough
LANA-H2B inh – blocks KSHV LANA binding to histone H2A/H2B | cell-free LANA-H2A/H2B peptide, fluorescence polarization | Q9QR71 | inhibition, % (concentration not given with the values) | AID 2629 | 320,000 tested, 0.6% active; in the data active = inhibition mostly above about 10%, no sharp cut-off; inactive = mostly below about 6.7%
Target sequence (Q9QR71 whole entry, looked up): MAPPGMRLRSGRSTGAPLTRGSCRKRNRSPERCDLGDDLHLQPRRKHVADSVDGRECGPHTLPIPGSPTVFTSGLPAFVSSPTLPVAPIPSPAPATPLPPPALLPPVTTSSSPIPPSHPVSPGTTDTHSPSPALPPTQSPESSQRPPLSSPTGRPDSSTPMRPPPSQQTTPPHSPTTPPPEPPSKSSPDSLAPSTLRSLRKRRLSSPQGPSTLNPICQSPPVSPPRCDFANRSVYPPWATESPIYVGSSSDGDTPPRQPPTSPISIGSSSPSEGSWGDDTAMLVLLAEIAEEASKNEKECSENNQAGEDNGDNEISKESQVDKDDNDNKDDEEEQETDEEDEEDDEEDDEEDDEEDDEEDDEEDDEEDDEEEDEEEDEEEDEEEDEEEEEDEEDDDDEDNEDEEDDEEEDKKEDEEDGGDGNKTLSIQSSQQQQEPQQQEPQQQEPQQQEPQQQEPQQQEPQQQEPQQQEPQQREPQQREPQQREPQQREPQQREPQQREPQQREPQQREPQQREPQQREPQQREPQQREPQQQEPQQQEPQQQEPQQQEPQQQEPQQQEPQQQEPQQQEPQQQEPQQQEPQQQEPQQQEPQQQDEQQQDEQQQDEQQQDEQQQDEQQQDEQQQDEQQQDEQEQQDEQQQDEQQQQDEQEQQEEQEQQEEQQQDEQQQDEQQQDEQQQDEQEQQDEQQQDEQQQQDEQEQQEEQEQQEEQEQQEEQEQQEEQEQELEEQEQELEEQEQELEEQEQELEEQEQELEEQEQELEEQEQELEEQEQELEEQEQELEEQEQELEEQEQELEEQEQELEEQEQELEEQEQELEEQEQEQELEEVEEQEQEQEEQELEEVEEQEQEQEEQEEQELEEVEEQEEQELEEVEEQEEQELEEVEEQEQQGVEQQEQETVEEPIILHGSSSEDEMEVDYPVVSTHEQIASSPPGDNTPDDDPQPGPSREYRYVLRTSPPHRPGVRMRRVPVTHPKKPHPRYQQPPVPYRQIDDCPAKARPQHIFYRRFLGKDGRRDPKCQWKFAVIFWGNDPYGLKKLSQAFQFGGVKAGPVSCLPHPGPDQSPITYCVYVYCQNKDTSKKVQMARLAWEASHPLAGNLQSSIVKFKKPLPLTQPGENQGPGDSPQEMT
CTSL1 counter – cathepsin L1 inhibition, PFM18AAP counter-screen; recombinant F. hepatica cathepsin L1, Z-Leu-Arg-MCA fluorescence; inhibition, % at 5.96 µM; 300,000 tested, 0.49% active; AID 1906;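 active = inhibition above the mean of all tested compounds plus 3 SD, set per screening campaign, cut at about 17% in these data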
Large screens that a line does not name were inactive. The list is not random: actives were taken first. Their share in the collection is about 1.7%.

Cc1nc2ncnn2c(C)c1CCC(=O)NCCc1ccccc1	none
CCN(CC)c1nc2ccccc2[nH]c1=O	none (no result: HDAC3 inh)
Cn1nc(CC(=O)Nc2cccnc2N2CCOCC2)c2ccccc2c1=O	LANA-H2B inh 38 (no result: m5-HT2A agonist)
CCOC(=O)N1CCC(NC(=O)C(CC(C)C)NC(=O)C2CCCCC2)CC1 (configuration not stated)	none
O=C(COC(=O)c1ccc([N+](=O)[O-])s1)NCCc1ccccc1	m5-HT2A agonist 17 (no result: CTSL1 counter)
O=C(/C=C/c1ccccc1)OCC(=O)c1ccc[nH]1	none
CCN(C(=O)CCNC(=O)Cn1cnc2ccccc2c1=O)c1ccccc1F	none
CCN(CC(=O)NCc1cccs1)C(=O)COc1ccc(C(C)=O)cc1	LANA-H2B inh active (no result: CTSL1 counter)
OC[C@@H]1CCCN1Cc1cn(-c2ccccc2)nc1-c1ccc2c(c1)OCO2	none
O=C(/C=C/c1ccc(F)cc1)OCC(=O)c1ccc[nH]1	LANA-H2B inh 86 (no result: CTSL1 counter)
COc1ccccc1C(=O)NCC(=O)OCc1nnc(-c2ccccc2)o1	none (no result: HDAC3 inh, LANA-H2B inh, CTSL1 counter)
CCO[C@@H]1OC(C(=O)N2CCN(Cc3ccc4c(c3)OCO4)CC2)=C[C@H](c2csc3ccccc23)[C@H]1CCCO	LANA-H2B inh 14
Cc1ccc(NC(=O)CCCOc2ccccc2)cc1S(=O)(=O)N1CCOCC1	LANA-H2B inh 20.0 (no result: CTSL1 counter)
CCCCN(C)CC(O)Cn1cc(/C=C/C(=O)c2cccs2)c2ccccc21 (configuration not stated)	LANA-H2B inh active
Cn1c(=O)c2cc(NC(=S)NC3CC3)ccc2n1Cc1cccc(C(F)(F)F)c1	none (no result: HDAC3 inh, LANA-H2B inh, CTSL1 counter)
CCOC(=O)C1=C(CC)Nc2ccccc2N/C1=N\S(=O)(=O)c1ccccc1F	none (no result: CTSL1 counter)
C#CCN(C[C@H]1[C@H](OC(=O)Nc2c(C)noc2C)[C@H](OC(=O)Nc2c(C)noc2C)C[C@H]2C(=O)N(c3ccccc3)C(=O)[C@@H]12)S(=O)(=O)c1ccc(C)cc1	none (no result: HDAC3 inh, LANA-H2B inh, CTSL1 counter)
O=C(CCl)Nc1cccc(Oc2ccccc2)c1	CTSL1 counter 43
CC(C)C(=O)NC(c1ccc(N(C)C)cc1)c1c(O)ccc2ccccc12 (configuration not stated)	LANA-H2B inh 27
CC(C)CC1NC(=O)c2cc3ccccc3cc2-n2c1nc1cc(Cl)ccc1c2=O (configuration not stated)	none (no result: HDAC3 inh, LANA-H2B inh, CTSL1 counter)
CC1Sc2ccc(S(=O)(=O)CCC(=O)N3CCN(c4ccccc4)CC3)cc2NC1=O (configuration not stated)	none
O=C(CSc1cc(Cl)ccc1Cl)NCC(=O)Nc1ccc(F)c(F)c1F	CTSL1 counter 18
COCCCNC(=O)c1csc([C@@H]2C[C@H](O)[C@@H](CO)O2)n1	none (no result: HDAC3 inh, LANA-H2B inh, CTSL1 counter)
COc1ccc(/C=C/c2nc3ccccc3c(=O)n2-c2cccc(C(=O)O)c2)cc1	CTSL1 counter 19.4
NC(=O)SCC(=O)Nc1ccc(Cl)cc1	HDAC3 inh inconclusive
CC(=O)CSc1nc(C(F)(F)F)cc(=O)n1-c1ccccc1	none
O=C(CCNC(=O)c1ccco1)Nc1ccc(OC(F)F)cc1	none
O=C(C1=C(O)C(=O)N(CCCN2CCOCC2)C1c1ccccn1)c1cc2ccccc2o1 (configuration not stated)	LANA-H2B inh 28
c1ccc(-c2ccccc2OCCCN2CCCC2)cc1	none
O=C(COc1ccccc1[N+](=O)[O-])N(Cc1ccco1)C1CCS(=O)(=O)C1 (configuration not stated)	CTSL1 counter 25
Cc1nn(-c2ccccc2)c(N2CCCC2)c1/C=C1\N=C(c2ccccc2)OC1=O	CTSL1 counter 56
CC1CCCCC12NC(=O)N(CC(=O)Nc1ccc(N3CCCCC3)cc1)C2=O (configuration not stated)	none (no result: HDAC3 inh, LANA-H2B inh, CTSL1 counter)
O=C(COC(=O)c1ccc([N+](=O)[O-])o1)NCc1ccc(F)cc1	none (no result: CTSL1 counter)
O=C(CN1C(=O)C2CCCN2C(=O)c2ccccc21)Nc1ccccc1-n1cccc1 (configuration not stated)	LANA-H2B inh 30.0 (no result: m5-HT2A agonist)
CC1(C)S[C@@H]2[C@H](NC(=O)[C@H](N)c3ccccc3)C(=O)N2[C@H]1C(=O)O	none
Cc1ccc(S(=O)(=O)NC2CCCCC2)cc1	LANA-H2B inh 45 (no result: CTSL1 counter)
CC(=O)c1cccc(NC(=O)COc2cc(C)on2)c1	none (no result: CTSL1 counter)
Nc1ccn([C@@H]2O[C@H](C(=O)N3CCSC3)[C@@H](O)[C@H]2O)c(=O)n1	none (no result: HDAC3 inh, LANA-H2B inh, CTSL1 counter)
C/C(=N\Nc1nc(N)cc(Cl)n1)c1cccc([N+](=O)[O-])c1	none
CCc1nnc(NC(=O)c2ccc(OC)c(S(=O)(=O)N3CCCC3)c2)s1	none (no result: CTSL1 counter)
CCN(CC(=O)Nc1ccc(N2CCOCC2)cc1)C(=O)COc1ccccc1OC	LANA-H2B inh 10
